High-throughput results deposited in PubChem BioAssay by several laboratories.
Hits are enriched below; roughly 1.8% of the tested compounds scored in any of these assays.
Neddylation inh = cullin neddylation inhibition; TR-FRET cullin neddylation, biochemical; calls only at 25 µM; 0.58% of 360,000 active; in the data active = inhibition above about 36%
UBC13 polyUb = blocks human UBC13 polyubiquitin chain formation; P61088; TR-FRET; inhibition, % at 20 µM; 0.47% of 330,000 active; in the data active = inhibition above about 45%, passing the limit was not always enough
Target sequence (P61088 whole entry, looked up): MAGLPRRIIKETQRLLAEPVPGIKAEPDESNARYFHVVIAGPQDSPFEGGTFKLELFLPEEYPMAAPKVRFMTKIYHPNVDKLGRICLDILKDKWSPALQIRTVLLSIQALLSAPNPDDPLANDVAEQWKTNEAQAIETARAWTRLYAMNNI
UHRF1 MBD2 ctr = UHRF1 methyl-DNA binding inhibition; UHRF1 binding to methylated oligo, TR-FRET; inhibition, % at 4.4 µM; 0.75% of 370,000 active; AID 687016;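 also: UHRF1 SRA domain binding a hemimethylated CpG hairpin DNA probe; 0% = median of test compound wells and 100% = reference inhibitor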
MBD2 DNA inh = MBD2-methylated oligo binding inhibition; Q9UBB5; TR-FRET, MBD2 binding to methylated oligonucleotide; inhibition, % at 4.4 µM; 0.31% of 370,000 active; AID 686964; in the data active = inhibition above about 13%
Target sequence (Q9UBB5 whole entry, looked up): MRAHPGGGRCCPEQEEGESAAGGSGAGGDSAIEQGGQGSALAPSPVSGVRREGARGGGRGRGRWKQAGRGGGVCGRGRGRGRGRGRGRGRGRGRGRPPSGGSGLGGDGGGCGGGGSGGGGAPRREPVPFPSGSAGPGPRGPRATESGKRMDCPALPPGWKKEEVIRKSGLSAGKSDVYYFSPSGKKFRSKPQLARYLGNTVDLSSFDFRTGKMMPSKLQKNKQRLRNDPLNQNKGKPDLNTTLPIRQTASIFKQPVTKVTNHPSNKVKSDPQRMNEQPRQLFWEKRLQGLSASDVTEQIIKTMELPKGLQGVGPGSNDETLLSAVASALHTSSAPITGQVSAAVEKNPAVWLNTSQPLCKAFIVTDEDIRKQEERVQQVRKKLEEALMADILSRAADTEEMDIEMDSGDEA
UHRF1 DNA bind = inhibits human UHRF1 binding to methylated oligonucleotide, MBD2 counter-screen | shares compounds with MBD2 DNA inh | 25% of 1,000 active | inhibition, % at 4.4 µM | TR-FRET;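 also: UHRF1 SRA domain binding a labeled hemimethylated CpG hairpin DNA; 0% = vehicle only and 100% = reference inhibitor with vehicle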
MBD2 DBD conf = confirmation of human MBD2-DBD methylated oligonucleotide binding inhibitors | shares compounds with MBD2 DNA inh | inhibition, % at 4.4 µM | 26% of 1,000 active | TR-FRET MBD2-DBD binding to methylated oligonucleotide; in the data active = inhibition above about 14%
An asterisk follows results filed as active; i = inactive; . = not tested or not shown. Rule as the data show it, unless noted: active = inhibition above about 21%; inactive = the rest.

SMILES	Neddylation inh	UBC13 polyUb	UHRF1 MBD2 ctr	MBD2 DNA inh	UHRF1 DNA bind	MBD2 DBD conf
CCOC(=O)N1CCC(N2C(=O)c3ccccc3C2Nc2ccc3c(c2)OCCO3)CC1 (centres undefined)	i	0	-2	-5	.	.
COc1ccccc1CNC(=O)C[C@H]1CC[C@H]2[C@H](COc3ccc(NS(=O)(=O)c4ccc(C)cc4)cc3C(=O)N2C)O1	.	.	1	18*	5	6
COC(=O)C1=C(C)N(C)C(C)=C(C(=O)OC)C1c1ccc(Cl)cc1	i	2	-2	-5	.	.
Cc1nc2ccc(C(=O)Nc3ccccc3Cl)cc2s1	i	-5	18	20*	6	2
NC(=O)c1ccc(NC(=O)CNCc2ccccc2Cl)cc1	i	3	0	-1	.	.
O=C(OCc1cc(=O)n2c(n1)sc1ccccc12)c1ccc2c(=O)n3c(nc2c1)CCC3	i	0	39*	22*	27*	22*
CC1(C)Cc2c(C#N)c(NCCN3CCOCC3)nc(-c3ccco3)c2CO1	i	0	-5	-6	.	.
Cc1nnc(SCC(=O)Nc2ccc(N(C)C)cc2)n(N)c1=O	i	2	-3	13*	2	3
CCCCNc1cccc2c1S(=O)(=O)N(CCCC)CC(COCc1ccccc1)O2 (centres undefined)	i	.	-2	1	.	.
CCC(C)NC(=O)/C(=C/c1ccco1)c1ccccc1 (centres undefined)	i	-15	-3	-6	.	.
COc1ccc(C)cc1NC(=O)c1cccc(C(=O)Nc2cc(C)ccc2OC)c1	i	2	-1	74*	0	0
CCN(CC(=O)Nc1ccc2c(c1)OCCO2)CC(=O)Nc1ccc(C)c(S(=O)(=O)N(C)C)c1	i	16	9	20*	5	2
O=C1c2cccc3cccc(c23)C(=O)C1(O)O	i	-29	-8	-13	.	.
O=C(CNc1ccccc1Cl)N/N=C1\CCCc2ccccc21	i	-16	2	23*	4	1
CCN(CC(=O)Nc1c(F)cccc1F)C(=O)/C=C/c1ccc2ccccc2n1	i	20	64*	30*	66*	58*
CCCCn1c(NC(=O)c2ccco2)c(S(=O)(=O)c2ccc(C)cc2)c2nc3ccccc3nc21	.	.	-5	-13	.	.
Cc1ccc(CNC(=O)c2ccc(CS(=O)(=O)c3ccccc3C)o2)cc1	i	0	-3	33*	4	6
Cc1cc(O)cc2c(=O)c3ccccc3sc12	i	21	-10	-4	.	.
Cc1ccc(S(=O)(=O)NCC(=O)OCC(=O)c2ccc(S(=O)(=O)N3CCCCC3)cc2)cc1C	i	.	-1	25*	2	4
Cc1[nH]n(-c2ccccc2)c(=O)c1C(c1cccc([N+](=O)[O-])c1O)c1c(C)[nH]n(-c2ccccc2)c1=O	i	-60	24*	21*	4	0
Cc1ccc(S(=O)(=O)Nc2ccccc2N=Cc2c(F)c(F)c(F)c(F)c2F)cc1	i	.	-1	14*	5	2
Cc1c(Br)c(O)c(Br)c2sc(=O)oc12	i	-9	33*	16*	9	5
CCN(CC(=O)Nc1ccc(NC(C)=O)cc1)C(=O)c1ccc(COc2ccccc2)o1	i	-3	-2	-6	.	.
CCN(CC(=O)N1CCOCC1)S(=O)(=O)c1ccc(Cl)cc1	i	2	1	-2	.	.
CC(/C=C/c1ccc(C)o1)=C\C(=O)O	i	-11	0	-2	.	.
SMILES	Neddylation inh	UBC13 polyUb	UHRF1 MBD2 ctr	MBD2 DNA inh	UHRF1 DNA bind	MBD2 DBD conf
CC(=O)Nc1nc(-c2ccccc2)ns1	i	4	2	13*	-1	6
Cc1cc(NC(=O)c2ccc3[nH]c(C)c(C)c3c2)ccn1	i	8	1	14*	10	3
COc1ccc(NC(=O)C(c2ccc(OC)cc2)N(C)C(=O)CC2NC(=O)NC2=O)cc1 (centres undefined)	i	-7	3	6	.	.
CCSc1nnc(NC(=O)c2cc(-c3ccccc3O)n[nH]2)s1	i	-5	-1	-5	.	.
CC(C)=CCC[C@](C)(O[C@@H]1O[C@H](CO[C@@H]2OC[C@@H](O)[C@H](O)[C@H]2O)[C@@H](O)[C@H](O)[C@H]1O)C1CC[C@]2(C)C1[C@H](O)CC1[C@@]3(C)CC[C@H](O[C@@H]4O[C@H](CO)[C@@H](O)[C@H](O)[C@H]4O)C(C)(C)C3CC[C@]12C (some centres undefined)	i	45	-2	-2	.	.
O=C(Oc1ccc2c(c1)OCO2)c1cc2c(s1)CCC2	i	3	35*	25*	36*	28*
COc1ccc(CCNCC(O)COc2cccc(C(C)=O)c2)cc1OC (centres undefined)	i	1	25*	17*	7	4
NC(=O)c1nsc(C(=O)N(c2cccc(F)c2)C(C(=O)NCC2CCCO2)c2ccc3ncccc3c2)c1N (centres undefined)	.	33	0	2	.	.
Cc1noc(C)c1-c1ccc(C(=O)Nc2ccccc2)c2occc12	i	.	-3	0	.	.
O=C(Cc1cccs1)N(Cc1cccs1)C1(C(=O)NC2CCCC2)CCCCC1	i	2	24*	13*	2	4
CCCCCCn1cc(CN2CC(N3CCN(C)CC3)CS2(=O)=O)nn1 (centres undefined)	i	.	17	12	.	.
Cc1ccc(CNCc2cccnc2)cc1	i	1	0	-5	.	.
C/C(=N/NC(=O)CNC(=O)/C=C/c1ccco1)c1ccc(Cl)cc1	i	14	1	0	.	.
Cc1nc(Sc2nnnn2C)c2c3c(sc2n1)CCC3	i	13	0	-3	.	.
COc1ccc(C(=O)OCC(=O)c2ccc[nH]2)cc1	i	3	13	67*	9	2
O=C(O)c1cccc(-c2ccc(/C=c3/sc4nc5ccccc5n4c3=O)o2)c1	i	-32	81*	34*	54*	19*
CC(C)n1ncc2c(C(=O)Nc3ccc(S(C)(=O)=O)cc3)cc(C3CC3)nc21	i	-8	2	0	.	.
CCN(CC)CCn1c2ccccc2c2cnc(N)c(C#N)c21	.	19	17	16*	21*	33*
COc1cccc(NC(=O)CCC2CCN(C(=O)c3cccc(NC(C)=O)c3)CC2)c1	i	5	2	36*	5	2
CCCc1nc2c(C)cc(Br)cn2c1Cc1ccccc1	i	.	22*	13*	11	6
O=C(NC(c1ccc(Cl)cc1)c1cnccn1)C1CCN(CCOc2ccc(F)cc2)CC1 (centres undefined)	i	.	0	-5	.	.
COC(=O)c1ccc(Cl)c(NC(=O)CSc2ncn[nH]2)c1	i	7	2	3	.	.
Cc1ccc(NC(=O)CCOc2ccccc2)cc1	i	0	0	59*	4	3
CCOc1ccc(Br)cc1S(=O)(=O)Nc1cccc(S(=O)(=O)N(C)c2ccccc2)c1	i	-5	23*	-4	.	.
Cc1ccc(NCCN(C)C)c2c(=O)c3cc(O)ccc3sc12	i	.	-5	13*	10	27*
COc1cc(C(CCN2CCOCC2)c2c(OC)cc(OC)c3c(C)cc(=O)oc23)cc(OC)c1OC (centres undefined)	i	12	-1	1	.	.
